Reference: PubChem BioAssay (Tox21)
Records with an inconclusive call do not appear. Calls of active or inactive are those of the source. The call rests on the fitted dose curve; in most records, active means well fitted curve in the direction sought with a large enough effect in the repeat runs; inconclusive means weak or mixed curves; inactive means no such curve, though single readings can be large; an effect the other way counts as inactive or inconclusive.

How the values were obtained:
[1] = qHTS RealTime-Glo MT Cell Viability Assay in HepG2 cells - 24 hour (AID 1224867); further: nearly all actives have a fitted effect of over 50% in size
How it was run: (§1)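 Viability was tracked continuously by NanoLuc luminescence from prosubstrate reduced by living HepG2 cells, at successive time points over 40 h of compound exposure. Cells with reagent were preincubated 5 h at 37 °C before compound addition.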

[2] = qHTS RealTime-Glo MT Cell Viability Assay in HEK293 cells - 32 hour (AID 1224868); further: top concentration of the series differs between compounds; nearly all actives have a fitted effect of over 50% in size
How it was run: (§2)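 Viability tracked continuously by luminescence as live cells reduce a prosubstrate for NanoLuc; HEK293 cells preincubated 5 h, compound-treated at 37 C, and read at 0, 8, 16, 24, 32 and 40 h.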

[3] = A CellTox Green Cytotoxicity Assay to monitor cytotoxicity in HEK293 cells - 0 hour (AID 1224869); further: nearly all actives have a fitted effect of over 50% in size
How it was run: (§3)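 HEK293 cells premixed with CellTox Green dye were seeded at 600 cells/well and left 5 h at 37 C/5% CO2 before pin transfer of 23 nL compound in DMSO. Fluorescence from dye bound to dead-cell DNA was read during 40 h treatment.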

[4] = A CellTox Green Cytotoxicity Assay to monitor cytotoxicity in HEK293 cells - 40 hour (AID 1224871); further: nearly all actives have a fitted effect of over 45% in size; further: potency means the concentration at half of the fitted maximal effect
How it was run: as §3

[5] = qHTS RealTime-Glo MT Cell Viability Assay in HEK293 cells - 16 hour (AID 1224872); further: top concentration of the series differs between compounds; nearly all actives have a fitted effect of over 50% in size
How it was run: as §2

[6] = qHTS RealTime-Glo MT Cell Viability Assay in HepG2 cells - 8 hour (AID 1224873); further: nearly all actives have a fitted effect of over 55% in size
How it was run: (§4)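 HepG2 cells (600/well) mixed with RealTime-Glo MT reagent, settled 5 h at 37 C/5% CO2 before compound addition. Nonlytic NanoLuc luminescence from viable-cell prosubstrate reduction read repeatedly during 40 h treatment at 37 C.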

[7] = A CellTox Green Cytotoxicity Assay to monitor cytotoxicity in HEK293 cells - 24 hour (AID 1224875); further: nearly all actives have a fitted effect of over 45% in size; further: potency means the concentration at half of the fitted maximal effect; on activity change: series mostly up to about 77 µM
How it was run: as §3

[8] = A CellTox Green Cytotoxicity Assay to monitor cytotoxicity in HepG2 cells - 16 hour (AID 1224876); further: nearly all actives have a fitted effect of over 45% in size
How it was run: (§5)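 HepG2 cells were seeded together with the CellTox Green dye at 600 cells/well, left 5 h at 37 C/5% CO2, then given compounds in DMSO. Fluorescence from dye bound to dead-cell DNA was read repeatedly over 40 h of treatment at 37 C.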

[9] = qHTS RealTime-Glo MT Cell Viability Assay in HepG2 cells - 32 hour (AID 1224877); further: nearly all actives have a fitted effect of over 55% in size
How it was run: as §1

[10] = A CellTox Green Cytotoxicity Assay to monitor cytotoxicity in HepG2 cells - 24 hour (AID 1224878); further: nearly all actives have a fitted effect of over 45% in size
How it was run: as §5

[11] = A CellTox Green Cytotoxicity Assay to monitor cytotoxicity in HepG2 cells - 40 hour (AID 1224879); further: nearly all actives have a fitted effect of over 40% in size
How it was run: as §5

[12] = qHTS RealTime-Glo MT Cell Viability Assay in HEK293 cells - 0 hour (AID 1224880)
How it was run: (§6)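 HEK293 cells mixed with RealTime-Glo reagents (NanoLuc plus cell-permeant prosubstrate) at 600 cells/well, preincubated 5 h at 37 C/5% CO2, then given 23 nL compound in DMSO. Nonlytic luminescence from viable cells was read at 0, 8, 16, 24, 32 and 40 h.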

[13] = A CellTox Green Cytotoxicity Assay to monitor cytotoxicity in HEK293 cells - 32 hour (AID 1224881); further: nearly all actives have a fitted effect of over 40% in size; further: potency means the concentration at half of the fitted maximal effect
How it was run: as §3

[14] = A CellTox Green Cytotoxicity Assay to monitor cytotoxicity in HepG2 cells - 0 hour (AID 1224882); further: nearly all actives have a fitted effect of over 35% in size
How it was run: as §5

[15] = A CellTox Green Cytotoxicity Assay to monitor cytotoxicity in HepG2 cells - 32 hour (AID 1224883); further: nearly all actives have a fitted effect of over 50% in size
How it was run: as §5

[16] = A CellTox Green Cytotoxicity Assay to monitor cytotoxicity in HEK293 cells - 8 hour (AID 1224884); further: nearly all actives have a fitted effect of over 35% in size
How it was run: as §3

[17] = qHTS RealTime-Glo MT Cell Viability Assay in HepG2 cells - 16 hour (AID 1224885); further: nearly all actives have a fitted effect of over 50% in size
How it was run: as §1

[18] = qHTS RealTime-Glo MT Cell Viability Assay in HEK293 cells - 24 hour (AID 1224886)
How it was run: as §2

[19] = qHTS RealTime-Glo MT Cell Viability Assay in HEK293 cells - 40 hour (AID 1224874); conditions: RealTime-Glo luminescence; max response: active compounds read low; further: nearly all actives have a fitted effect of over 50% in size
How it was run: as §6

[20] = qHTS RealTime-Glo MT Cell Viability Assay in HepG2 cells - 40 hour (AID 1224870); further: nearly all actives have a fitted effect of over 50% in size
How it was run: as §4
On the % scale 0 is the no-effect control and ±100 the full control effect.

Cc1ccc(N)cc1S(=O)(=O)O
inactive: outcome [1] | Potency [2] | Potency [3] | Potency [4] | Potency [5] | outcome [6] | Potency [7] | Potency [8] | outcome [9] | Potency [10] | Potency [11] | Potency [12] | Potency [13] | Potency [14] | Potency [15] | Potency [16] | outcome [17] | Potency [18]

CCCC(=O)OC/C=C(\C)CCC=C(C)C
inactive: outcome [1] | Potency [2] | Potency [3] | Potency [5] | outcome [6] | max response [19] 10.7% | Potency [8] | outcome [9] | Potency [10] | Potency [11] | Potency [12] | Potency [14] | Potency [15] | Potency [16] | outcome [17] | Potency [18]
active: Potency [4] 49 µM | Potency [7] 54.9 µM | Potency [13] 49 µM

CC(C)OC(=O)CCC(=O)OC(C)C
inactive: outcome [1] | Potency [3] | outcome [20] | Potency [4] | Potency [5] | outcome [6] | max response [19] 8.19% | Potency [7] | Potency [8] | outcome [9] | Potency [10] | Potency [11] | Potency [12] | Potency [13] | Potency [14] | Potency [15] | Potency [16] | outcome [17] | Potency [18]

CCOc1cccc(N)c1
inactive: outcome [1] | Potency [2] | Potency [3] | Potency [4] | Potency [5] | outcome [6] | max response [19] 2.76% | Potency [7] | Potency [8] | outcome [9] | Potency [10] | Potency [11] | Potency [12] | Potency [13] | Potency [14] | Potency [15] | Potency [16] | outcome [17] | Potency [18]

CCc1occc(=O)c1O
inactive: outcome [1] | Potency [2] | Potency [3] | Potency [4] | Potency [5] | outcome [6] | max response [19] 3.56% | Potency [7] | Potency [8] | outcome [9] | Potency [10] | Potency [11] | Potency [12] | Potency [13] | Potency [14] | Potency [15] | Potency [16] | outcome [17] | Potency [18]

CCCCOCCOC(=O)COc1ccc(Cl)cc1Cl
inactive: outcome [1] | Potency [2] | Potency [3] | Potency [4] | Potency [5] | outcome [6] | max response [19] 1.37% | Potency [7] | Potency [8] | outcome [9] | Potency [10] | Potency [11] | Potency [12] | Potency [13] | Potency [14] | Potency [15] | Potency [16] | outcome [17] | Potency [18]

O=[N+]([O-])c1c(Cl)cc(Cl)cc1Cl
inactive: outcome [1] | Potency [2] | Potency [3] | outcome [20] | Potency [5] | outcome [6] | max response [19] -1.77% | Potency [8] | Potency [10] | Potency [11] | Potency [12] | Potency [14] | Potency [15] | Potency [16] | outcome [17] | Potency [18]

CC(=O)CCC1=C(C)CCCC1(C)C
inactive: outcome [1] | Potency [2] | Potency [3] | outcome [20] | Potency [5] | outcome [6] | max response [19] -7.96% | Potency [7] | Potency [12] | Potency [13] | Potency [14] | Potency [16] | outcome [17] | Potency [18]

ONc1ccccc1
inactive: outcome [1] | Potency [2] | Potency [3] | outcome [20] | Potency [5] | outcome [6] | Potency [7] | Potency [8] | outcome [9] | Potency [10] | Potency [11] | Potency [12] | Potency [13] | Potency [14] | Potency [15] | Potency [16] | outcome [17] | Potency [18]

CCCCCCCCCOC(=O)c1ccccc1C(=O)OCCCCCCCCC
inactive: outcome [1] | Potency [2] | Potency [3] | Potency [4] | Potency [5] | outcome [6] | max response [19] 2.9% | Potency [8] | outcome [9] | Potency [10] | Potency [11] | Potency [12] | Potency [13] | Potency [14] | Potency [15] | Potency [16] | outcome [17] | Potency [18]

CCCCSCCCC
inactive: outcome [1] | Potency [2] | Potency [3] | Potency [4] | outcome [6] | max response [19] 1.22% | Potency [7] | Potency [8] | outcome [9] | Potency [10] | Potency [11] | Potency [12] | Potency [13] | Potency [14] | Potency [15] | Potency [16] | outcome [17] | Potency [18]

COC(C)(OC)OC
inactive: outcome [1] | Potency [2] | Potency [3] | Potency [4] | Potency [5] | outcome [6] | Potency [7] | Potency [8] | outcome [9] | Potency [10] | Potency [11] | Potency [12] | Potency [13] | Potency [14] | Potency [15] | Potency [16] | outcome [17] | Potency [18]

NCc1ccc(S(N)(=O)=O)cc1
inactive: outcome [1] | Potency [3] | outcome [20] | Potency [4] | Potency [5] | outcome [6] | max response [19] 4.4% | Potency [8] | outcome [9] | Potency [10] | Potency [11] | Potency [12] | Potency [13] | Potency [14] | Potency [15] | Potency [16] | outcome [17] | Potency [18]

O=Cc1ccccc1Cl
inactive: outcome [1] | outcome [20] | Potency [5] | outcome [6] | Potency [8] | Potency [10] | Potency [11] | Potency [12] | Potency [14] | Potency [15] | outcome [17] | Potency [18]

CC1(C)CC(OC(=O)CCCCCCCCC(=O)OC2CC(C)(C)NC(C)(C)C2)CC(C)(C)N1
inactive: activity change, negative = cytotoxicity [1] 2.8% [at 15.8 µM] | cytotoxicity [3] -1.08% [at 15.8 µM] | activity change, negative = cytotoxic [20] 6.12% [at 15.8 µM] | cytotoxicity increase [4] -6.42% [at 15.8 µM] | viability change, negative = cytotoxic [6] -0.0146% [at 15.8 µM] | max response [19] 17% | activity change [7] -4.42% [at 15.8 µM, active compounds read high] | cytotoxicity increase [8] -5.51% [at 15.8 µM] | activity change, negative = cytotoxic [9] 3.56% [at 15.8 µM] | cytotoxicity [10] -8.38% [at 15.8 µM] | cytotoxicity increase [11] -12% [at 15.8 µM] | activity change, negative = cytotoxicity [12] 17.6% [at 15.8 µM] | cytotoxicity increase [13] -5.67% [at 15.8 µM] | cytotoxicity [14] -7.52% [at 15.8 µM] | cytotoxicity increase [15] -10.5% [at 15.8 µM] | cytotoxicity increase [16] -2.02% [at 15.8 µM] | activity change, negative = cytotoxic [17] -0.753% [at 15.8 µM] | activity change, negative = cytotoxicity [18] 13.9% [at 15.8 µM]
